Experimental data published in PubChem BioAssay (NCI).
This is part of a sample that, as a whole, favours compounds with a hit. Of some 79,000 tested, about 15% had one in any assay. Calls of active or inactive are those of the source. Rule as the data show it: active = growth inhibition above about 70%; inactive = the rest.

Legend:
[1] = NCI Yeast Anticancer Drug Screen. Data for the rad50 strain (AID 155);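 also: 0% = growth of vehicle-only cultures of the same strain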; settings: S. cerevisiae rad50 strain growth inhibition; at 50.0 µM; stronger effect = higher value
Method in brief: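 DNA repair mutant yeast, compound exposure, growth read-out; inhibition is taken relative to vehicle.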

[2] = NCI Yeast Anticancer Drug Screen. Data for the mec2-1 strain (AID 157); settings: S. cerevisiae mec2-1 strain, at 50.0 µM, stronger effect = higher value
Method in brief: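 mec2-1 yeast strain, carrying an alteration in DNA damage repair or cell cycle control, was exposed to compounds; growth inhibition was measured relative to vehicle-treated controls.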

[3] = NCI Yeast Anticancer Drug Screen. Data for the sgs1 mgt1 strain (AID 161);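 also: 0% = growth of cultures given vehicle only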; settings: S. cerevisiae sgs1 mgt1 strain, at 50.0 µM, stronger effect = higher value
Method in brief: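 Yeast cells carrying a defined DNA-repair defect were exposed to test compounds. Growth inhibition was measured relative to vehicle-treated controls.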

[4] = NCI Yeast Anticancer Drug Screen. Data for the cln2 rad14 strain (AID 165);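 also: 0% = growth equal to vehicle treated cultures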; settings: S. cerevisiae cln2 rad14 strain, at 50.0 µM, stronger effect = higher value
Method in brief: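 Yeast carrying cln2 and rad14 alterations (cell cycle control and DNA damage repair) were exposed to compounds. Growth inhibition was measured against vehicle-treated controls.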

[5] = NCI Yeast Anticancer Drug Screen. Data for the bub3 strain (AID 167); settings: S. cerevisiae bub3 mutant strain, at 50.0 µM, stronger effect = higher value
Method in brief: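 In this screen, a yeast mutant lacking normal mitotic checkpoint function is challenged with compound. Relative growth versus vehicle gives the inhibition value.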

[6] = NCI Yeast Anticancer Drug Screen. Data for the mlh1 rad18 strain (AID 175); settings: S. cerevisiae mlh1 rad18 strain growth inhibition; at 50.0 µM; stronger effect = higher value
Method in brief: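 Growth inhibition of the yeast strain was measured after compound exposure and expressed relative to vehicle-treated controls. The strain carries defined defects in DNA damage repair.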

Measured: growth inhibition

O=NN1CCCNCC1
inactive: [1] -4.2% | [2] -14.9% | [3] -4.65% | [4] -42.4% | [5] 15.4% | [6] 4.25%

O=NN1CCCCC1
inactive: [1] -18.2% | [2] 7.1% | [3] 28.4% | [4] -15.1% | [5] 0.15% | [6] 18.9%

N.N.N.N.O=C([O-])CCl.O=C([O-])CCl.[Co+3].[O-][Cl+3]([O-])([O-])[O-]
inactive: [1] -32.1% | [2] -0.45% | [3] -30.4% | [4] 26.7% | [5] -6.5% | [6] -17.5%

Cc1ccc(C(=O)Nc2ccc(CP(=O)(O)O)cc2)cc1NC(=O)c1cccc(NC(=O)Nc2cccc(C(=O)Nc3cc(C(=O)Nc4ccc(CP(=O)(O)O)cc4)ccc3C)c2)c1
inactive: [1] -0.5% | [2] 0.95% | [3] 3.6% | [4] -10.3% | [5] -1.55% | [6] -9.25%

CC1(C)OP(=O)(c2ccccc2)C=C1Br (stereo not given)
inactive: [1] -39.9% | [2] -9.4% | [3] -23.4% | [4] -11.8% | [5] -2.75% | [6] -3.7%

CCCCSP(=O)(SCCCC)N1CCCCC1
active: [1] 98.9% | [2] 99.2% | [3] 98.8% | [4] 97.8% | [5] 98.8% | [6] 99%

CCCCCCCCCCOP(OCCCCCCCCCC)Oc1ccccc1
inactive: [1] 47.1% | [2] -4.9% | [3] 2.1% | [4] 10.5% | [5] 0.45% | [6] 7.45%

COCC1OC2OC3C(COC)OC(OC4C(COC)OC(OC5C(COC)OC(OC6C(COC)OC(OC7C(COC)OC(OC8C(COC)OC(OC1C(O)C2O)C(O)C8O)C(O)C7O)C(O)C6O)C(O)C5O)C(O)C4O)C(O)C3O (stereo not given) (tested in a mixture with another compound)
inactive: [1] 13.2% | [2] -13.6% | [3] -4.6% | [4] 20.1% | [5] -18.8% | [6] -64.7%

CCOP(=O)(Cc1ccc(N)cc1)OCC
inactive: [1] -23% | [2] -34% | [3] -21.2% | [4] 19.9% | [5] -23.9% | [6] -14.2%

CCOP(=S)(OCC)Oc1ccc2c(c1)OC(=O)C1(Cl)C2(C)C2(Cl)C(=O)Oc3cc(OP(=S)(OCC)OCC)ccc3C12C (stereo not given)
inactive: [1] 10.2% | [2] 4.75% | [3] 3.45% | [4] 15.1% | [5] 2.05% | [6] 1.45%

CCN1CC2CCC1C2 (stereo not given)
inactive: [1] 5.2% | [2] -3.05% | [3] -14.5% | [4] 5.5% | [5] 3.7% | [6] 4.35%

OC(CN1CC1)C(O)CN1CC1 (stereo not given)
inactive: [1] -16.4% | [2] -26.2% | [3] -34% | [4] 8.15% | [5] -44.8% | [6] -14.2%

CN(C(=O)CCl)c1ccccc1
inactive: [1] 15.3% | [2] 13.7% | [3] 8.5% | [4] 11.2% | [5] 9.75% | [6] 26.9%

Cc1ccc(S(=O)(=O)Nc2cc(C)cc(CCN)c2C)cc1
inactive: [1] 17.1% | [2] -11.6% | [3] -14.6% | [4] 4.75% | [5] 5.5% | [6] -10.1%

CC(C)(N)Cc1ccc(N)cc1
inactive: [1] 15.2% | [2] -1.55% | [3] 7.15% | [4] 18.4% | [5] 2.5% | [6] 24.4%

c1ccc(P2(c3ccccc3)=NSN=S=N2)cc1
inactive: [1] -4.75% | [2] -8.7% | [3] -8.65% | [4] -16.6% | [5] 1.35% | [6] -1.45%

COC1=CC2CCC3C(CCC4(C)C(OC(C)=O)CCC34)C2(C)CC1 (stereo not given)
inactive: [1] 13.2% | [2] 10.8% | [3] 1.2% | [4] 4.1% | [5] -13.3% | [6] -6.8%

NC(=O)Nc1ccc([As](O)O)cc1
inactive: [1] 11.3% | [2] -2.4% | [3] -0.45% | [4] 11.8% | [5] -20% | [6] 15%

S=C(N=Nc1ccccc1)NNc1ccccc1.[Zn+2]
inactive: [1] 28.1% | [2] -9.35% | [3] 19.4% | [4] 12.3% | [5] 36% | [6] 12.3%

COc1ccc2c3c1OC1C(OC)(OC)C=C[C@@]4(Br)[C@@H](C2)N(CC2CC2)CC[C@]314 (stereo not given in full)
inactive: [1] 34.1% | [2] 5.6% | [3] -35.1% | [4] -8.55% | [5] -9.9% | [6] -44.6%

CCCCC(CC)COP(=S)(S)OCC(CC)CCCC.[Sn] (stereo not given)
inactive: [1] -7.7% | [2] -10.4% | [3] -6.5% | [4] -46.9% | [5] 13.8% | [6] -7.7%

COc1ccc2c(c1O)-c1cc(O)cc3c1C(C2)N(CCCl)CC3 (stereo not given)
inactive: [1] 63.4% | [2] 29.1% | [3] 64.6% | [4] 15.8% | [5] -10.3% | [6] 48.7%

CCN1C(=O)NC(=O)C(C)(N2CCCCC2)C1=O (stereo not given)
inactive: [1] 13.4% | [2] 5.3% | [3] 25.9% | [4] 15.2% | [5] 10.7% | [6] 28.7%

O=C1NC(=O)C(C(=O)C(=O)Nc2cccc(C(F)(F)F)c2)C(=O)N1
inactive: [1] -17.7% | [2] 0.1% | [3] -44.7% | [4] -1.75% | [5] -31% | [6] -40.9%

CC(=O)OC1CCC2(C)C(CCC3C2CCC2(C)C(c4ccc(=O)oc4)C(OC(C)=O)CC32O)C1 (stereo not given)
inactive: [1] 45.5% | [2] 0.05% | [3] 21.3% | [4] 4.5% | [5] -4.45% | [6] -0.5%

O=C(O)CCCc1ccc(N(CCCl)OCCCl)cc1
inactive: [1] -21.1% | [2] -3.3% | [3] 16.7% | [4] 10.2% | [5] 13.3% | [6] -0.25%

Cc1cc(C)cc(OP(=O)(Oc2cc(C)cc(C)c2)Oc2cc(C)cc(C)c2)c1
inactive: [1] -13.3% | [2] -24.6% | [3] 5.45% | [4] -3.65% | [5] 1.7% | [6] -5.25%

Cc1ccc(OP(=O)(Oc2ccc(C)cc2)Oc2ccc(C)cc2)cc1.Cc1ccc(OP(=O)(Oc2ccc(C)cc2)Oc2ccc(C)cc2)cc1.Cc1ccc(OP(=O)(Oc2ccc(C)cc2)Oc2ccc(C)cc2)cc1.Cc1ccc(OP(=O)(Oc2ccc(C)cc2)Oc2ccc(C)cc2)cc1.[Cr+3].[O-][Cl+3]([O-])([O-])O
inactive: [1] 0.95% | [2] -2.2% | [3] 0.15% | [4] -3.05% | [5] -4.35% | [6] -3.55%

[Cl][Hg][c]1cccs1
active: [1] 99.6% | [2] 99.8% | [3] 99.5% | [4] 99.5% | [5] 99.7% | [6] 99.6%

O=[N+]([O-])c1cc2n[nH]nc2c2nonc12
inactive: [1] 1.45% | [2] 11.3% | [3] 11.4% | [4] -2.05% | [5] 27.1% | [6] 5.7%

Cc1ccc(NC(=O)c2cc3ccccc3cc2O)c(C)c1
inactive: [1] 17.1% | [2] -16.1% | [3] 20.7% | [4] 8.75% | [5] 17.9% | [6] 21.8%

NCC(=O)c1ccc(O)c(O)c1
inactive: [1] -8.85% | [2] -7.05% | [3] -4.35% | [4] 2.8% | [5] 16.4% | [6] -8.55%

COc1ccc(S(=O)(=O)F)cc1N
inactive: [1] -18.6% | [2] -32.5% | [3] -21.6% | [4] 4.35% | [5] -14.3% | [6] -22.4%

CCOC(=O)C(Cc1c[nH]c2ccccc12)NC(=O)/C=C/N(CCCl)CCCl (stereo not given)
inactive: [1] 9.25% | [2] 9.95% | [3] 17% | [4] 0.25% | [5] -14.5% | [6] 22.2%

CS/C([S-])=N/N=C\c1ccccn1.CS/C([S-])=N/N=C\c1ccccn1.[Ni+2]
inactive: [1] 14.7% | [2] -6.75% | [3] 17.2% | [4] -35.4% | [5] 2.45% | [6] -0.45%

COc1ccc(NC(=O)COc2cccc(Cl)c2)cc1S(=O)(=O)F
inactive: [1] 3.95% | [2] 32.1% | [3] 14.4% | [4] -2.65% | [5] 30.1% | [6] 1.15%

Cc1nc2ccccc2c(=O)n1-c1ccccc1
inactive: [1] -13.6% | [2] -15.9% | [3] 0% | [4] 15.9% | [5] 10.9% | [6] -3.8%

CCCCCCCCCCCCCCCCP(=O)(O)OP(=O)(O)OCC1OC(n2cnc3c(N)ncnc32)C(O)C1O (stereo not given)
active: [3] 88.2% | [6] 80.3%
inactive: [1] 58.3% | [2] 53.2% | [4] 58.6% | [5] 44.6%

Clc1cccc(Cl)c1CBr
inactive: [1] 23.1% | [2] -19.1% | [3] 19.3% | [4] 15.8% | [5] 15.3% | [6] 10.1%

OC1[C@@H]2[C@@H](O)CCCN2C[C@@H](O)[C@H]1O (stereo not given in full)
inactive: [1] -53.2% | [2] -93% | [3] -31.9% | [4] -20.6% | [5] 1.05% | [6] -28.1%
